For this assay, the system named is A549. Nature of the assay: relative viability (normalised to negative control = 1, bortezomib = 0) (fraction); higher = less cytotoxic. The settings on record: inflammatory serum-free RHB-A with cytokines + LPS, 5 d + 24 h CellTiter-Blue. How it is done:
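A549 KRAS-mutant NSCLC cells, pre-treated 5 µM GSK126 or vehicle (DMSO), were seeded at 250 cells/well in 384-well plates in serum-free RHB-A medium with inflammatory cytokines/LPS and treated with Selleck kinase inhibitor and NCI oncology compounds at 30 or 300 nM in triplicate, refreshed at 48 h. Viability was read by CellTiter-Blue after 5 d plus 24 h and normalised per plate with cellHTS2 (mean of bortezomib positive control = 0, mean of negative control = 1).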

[1] abbreviates: compound 30 nM, GSK126 pretreatment: 5 uM GSK126.
Setting [2] is: compound 30 nM, GSK126 pretreatment: none (vehicle).
Where [3] appears, read: compound 300 nM, GSK126 pretreatment: 5 uM GSK126.
The mark [4] stands for this setting: compound 300 nM, GSK126 pretreatment: none (vehicle).

From the supplement of paper PMC6279402 come the findings set out here.

Molecules are shown by their SMILES. Counter-ions that a name gives are not always drawn. ± gives the standard deviation of the averaged measurements.

Regarding `COc1cc2ncnc(Nc3cccc(Br)c3)c2cc1OC`, the relative viability runs as follows: under setting [1], 0.996 ± 0.044; under setting [2], 0.976 ± 0.048; under setting [3], 0.537 ± 0.17; under setting [4], 0.701 ± 0.086.

Regarding `CN1CC[C@H](c2c(O)cc(O)c3c(=O)cc(-c4ccccc4Cl)oc23)[C@H](O)C1` [Flavopiridol (Alvocidib)], the relative viability runs as follows: under setting [1], 0.777 ± 0.11; under setting [2], 0.771 ± 0.15; under setting [3], 0.0118 ± 0.0013; under setting [4], 0.0301 ± 0.0094.

`CC[C@@]1(O)C(=O)OCc2c1cc1n(c2=O)Cc2cc3c(CN(C)C)c(O)ccc3nc2-1` [Topotecan HCl; Topotecan hydrochloride]: the relative viability is 0.421 ± 0.033 under setting [1], 0.383 ± 0.021 under setting [2], 0.317 ± 0.026 under setting [3] and 0.221 ± 0.038 under setting [4].

Turning to `COc1cc2nccc(Oc3ccc(NC(=O)C4(C(=O)Nc5ccc(F)cc5)CC4)cc3)c2cc1OC` [XL184; Cabozantinib], the relative viability came out at 0.903 ± 0.061 under setting [1], 0.875 ± 0.12 under setting [2], 0.986 ± 0.043 under setting [3] and 0.974 ± 0.014 under setting [4].

In the case of `NC1(Cc2ccc(Cl)cc2)CCN(c2ncnc3[nH]ccc23)CC1`, the relative viability under setting [1] is 0.832 ± 0.029, the relative viability under setting [2] was 0.844 ± 0.05, the relative viability under setting [3] amounted to 0.839 ± 0.1 and the relative viability under setting [4] was 0.875 ± 0.023.

Regarding `CC(C)(C)Cn1c(N)nc2ccc(-c3[nH]c(C(C)(C)C)nc3-c3ccc(F)cc3)nc21`, the relative viability under setting [1] was 1.11 ± 0.14, the relative viability under setting [2] turned out to be 0.933 ± 0.21, the relative viability under setting [3] stood at 1.25 ± 0.16 and the relative viability under setting [4] is 1.15 ± 0.18.

In the case of `CO[C@H]1C[C@@H]2CC[C@@H](C)[C@@](O)(O2)C(=O)C(=O)N2CCCC[C@H]2C(=O)O[C@H]([C@H](C)C[C@@H]2CC[C@@H](OCCO)[C@H](OC)C2)CC(=O)[C@H](C)/C=C(\C)[C@@H](O)[C@@H](OC)C(=O)[C@H](C)C[C@H](C)/C=C/C=C/C=C/1C` [Everolimus; Everolimus(RAD001)], the relative viability under setting [1] is 0.647 ± 0.072, the relative viability under setting [2] turned out to be 0.615 ± 0.033, the relative viability under setting [3] turned out to be 0.562 ± 0.068 and the relative viability under setting [4] stood at 0.582 ± 0.063.

On to `O=C(c1ccc(OCCN2CCCCC2)cc1)c1c(-c2ccc(O)cc2)sc2cc(O)ccc12` [Raloxifene HCl; Raloxifene hydrochloride], for which the relative viability was 0.955 ± 0.064 under setting [1], 0.897 ± 0.094 under setting [2], 0.961 ± 0.043 under setting [3] and 0.987 ± 0.058 under setting [4].

For the molecule `CO[C@H]1C[C@@H]2CC[C@@H](C)[C@@](O)(O2)C(=O)C(=O)N2CCCC[C@H]2C(=O)O[C@H]([C@H](C)C[C@@H]2CC[C@@H](OC(=O)C(C)(CO)CO)[C@H](OC)C2)CC(=O)[C@H](C)/C=C(\C)[C@@H](O)[C@@H](OC)C(=O)[C@H](C)C[C@H](C)/C=C/C=C/C=C/1C` [CCI-779; Temsirolimus], the relative viability runs as follows: under setting [1], 0.532 ± 0.038; under setting [2], 0.541 ± 0.034; under setting [3], 0.46 ± 0.069; under setting [4], 0.531 ± 0.028.

Turning to `Cn1cnc(-c2cc3nccc(Oc4ccc(NC(=S)NC(=O)Cc5ccccc5)cc4F)c3s2)c1`, the relative viability turned out to be 0.819 ± 0.071 under setting [1], 0.832 ± 0.051 under setting [2], 0.838 ± 0.093 under setting [3] and 0.945 ± 0.065 under setting [4].
